# Test results as given in PubChem BioAssay AID1159580 (chemical genetic matrix, 2015).
# Where “and” joins values, the source holds several entries; their conditions need not be identical. Equal entries are not always repeated. Among all 5,500 compounds or so, about 2,000 (36%) were called active. Not shown: some 18% with an inconclusive outcome. Some of the results follow. Unmarked numbers belong to inactive results. Rule as the data show it: active = normalized growth mostly below about 0.91 (no sharp cut-off); inconclusive = no clear call, values can overlap the other calls; inactive = mostly above about 0.92.
# Experiment: chemical genetic growth profiling, strain panel (AID 1159580);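 also: tested at 20 µM; growth read once vehicle control cultures reached saturation at 30 °C; 1 = growth at the plate median or of vehicle wells; lower values mean less growth of the strain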
# Conditions: growth OD
# [1] = S. cerevisiae deletion strains, locus YAL013W, strain DEP1, active compounds read low
# [2] = S. cerevisiae deletion strains, locus YBR229C, strain ROT2, active compounds read low
# [3] = S. cerevisiae deletion strains, locus YDL101C, strain DUN1, active compounds read low
# [4] = S. cerevisiae deletion strains, locus YDR150W, strain NUM1, active compounds read low
# [5] = S. cerevisiae deletion strains, locus YEL061C, strain CIN8, active compounds read low
# [6] = S. cerevisiae deletion strains, locus YGR078C, strain PAC10, active compounds read low
# [7] = S. cerevisiae deletion strains, locus YGR229C, strain SMI1, active compounds read low
# [8] = S. cerevisiae deletion strains, locus YHR030C, strain SLT2, active compounds read low
# [9] = S. cerevisiae deletion strains, locus YJR043C, strain POL32, active compounds read low
# [10] = S. cerevisiae deletion strains, locus YJR075W, strain HOC1, active compounds read low
# [11] = S. cerevisiae deletion strains, locus YKL190W, strain CNB1, active compounds read low
# [12] = S. cerevisiae deletion strains, locus YLR039C, strain RIC1, active compounds read low
# [13] = S. cerevisiae deletion strains, locus YLR262C, strain YPT6, active compounds read low
# [14] = S. cerevisiae deletion strains, locus YMR263W, strain SAP30, active compounds read low
# [15] = S. cerevisiae deletion strains, locus YNL153C, strain GIM3, active compounds read low
# [16] = S. cerevisiae deletion strains, locus YNL322C, strain KRE1, active compounds read low
# [17] = S. cerevisiae deletion strains, locus YPL055C, strain LGE1, active compounds read low
# [18] = S. cerevisiae deletion strains, locus YPL241C, strain CIN2, active compounds read low
# [19] = S. cerevisiae deletion strains, locus YMR307W, strain GAS1, active compounds read low
# [20] = S. cerevisiae deletion strains, locus YNL128W, strain TEP1, active compounds read low
# [21] = S. cerevisiae deletion strains, locus YAL040C, strain CLN3, active compounds read low
# [22] = S. cerevisiae deletion strains, locus YCL061C, strain MRC1 (second series), active compounds read low
# [23] = S. cerevisiae deletion strains, locus YDR363W, strain ESC2, active compounds read low
# [24] = S. cerevisiae deletion strains, locus YER002W, strain NOP16, active compounds read low
# [25] = S. cerevisiae deletion strains, locus YNL175C, strain NOP13, active compounds read low
# [26] = S. cerevisiae deletion strains, locus YNL197C, strain WHI3, active compounds read low
# [27] = S. cerevisiae deletion strains, locus YNL224C, strain SQS1, active compounds read low
# [28] = S. cerevisiae deletion strains, locus YOR083W, strain WHI5 (second series), active compounds read low
smiles,measurement,setting,value
Cc1ccc(C)c(NC(=S)N(CCc2ccccc2)CCc2ccccn2)c1,normalized growth,[1],0.989
same,normalized growth,[2],0.983
same,normalized growth,"S. cerevisiae deletion strains, locus YCL061C, strain MRC1, active compounds read low",1
same,normalized growth,[3],1.04
same,normalized growth,[4],0.99
same,normalized growth,[5],0.953
same,normalized growth,[6],0.996
same,normalized growth,[7],0.974
same,normalized growth,[8],0.978
same,normalized growth,"S. cerevisiae deletion strains, locus YHR087W, strain rtc3, active compounds read low",0.958
same,normalized growth,"S. cerevisiae deletion strains, locus YJL187C, strain SWE1, active compounds read low",0.989
same,normalized growth,[9],1.01
same,normalized growth,[10],0.999
same,normalized growth,[11],0.964
same,normalized growth,[12],0.606 (active)
same,normalized growth,"S. cerevisiae deletion strains, locus YLR058C, strain SHM2 (second series), active compounds read low",0.98
same,normalized growth,"S. cerevisiae deletion strains, locus YLR085C, strain ARP6, active compounds read low",0.928
same,normalized growth,[13],0.853
same,normalized growth,"S. cerevisiae deletion strains, locus YML094W, strain GIM5, active compounds read low",0.95
same,normalized growth,"S. cerevisiae deletion strains, locus YMR219W, strain ESC1, active compounds read low",0.996
same,normalized growth,[14],0.985
same,normalized growth,[15],1.01
same,normalized growth,"S. cerevisiae deletion strains, locus YNL298W, strain CLA4 (second series), active compounds read low",0.984
same,normalized growth,[16],0.974
same,normalized growth,"S. cerevisiae deletion strains, locus YNR030W, strain Alg12, active compounds read low",0.988
same,normalized growth,[17],0.946
same,normalized growth,[18],1.03
same,normalized growth,"S. cerevisiae deletion strains, locus YPR135W, strain CTF4, active compounds read low",0.942
CNCCc1ccccn1,normalized growth,[1],1.01
same,normalized growth,"S. cerevisiae deletion strains, locus YBR021W, strain FUR4, active compounds read low",1.02
same,normalized growth,[2],1.01
same,normalized growth,"S. cerevisiae deletion strains, locus YCL029C, strain bik1, active compounds read low",1.04
same,normalized growth,"S. cerevisiae deletion strains, locus YDL035C, strain GPR1, active compounds read low",0.992
same,normalized growth,"S. cerevisiae deletion strains, locus YDL074C, strain BRE1, active compounds read low",1.03
same,normalized growth,[3],1.01
same,normalized growth,"S. cerevisiae deletion strains, locus YDL134C, strain PPH21, active compounds read low",1.01
same,normalized growth,"S. cerevisiae deletion strains, locus YDL185W, strain tfp1, active compounds read low",1.02
same,normalized growth,"S. cerevisiae deletion strains, locus YDL192W, strain arf1, active compounds read low",1.02
same,normalized growth,"S. cerevisiae deletion strains, locus YDR101C, strain arx1, active compounds read low",1.01
same,normalized growth,[4],1.01
same,normalized growth,"S. cerevisiae deletion strains, locus YDR162C, strain NBP2, active compounds read low",1.01
same,normalized growth,"S. cerevisiae deletion strains, locus YDR318W, strain mcm21, active compounds read low",1.02
same,normalized growth,"S. cerevisiae deletion strains, locus YDR388W, active compounds read low",1.01
same,normalized growth,"S. cerevisiae deletion strains, locus YDR502C, strain sam2, active compounds read low",1.01
same,normalized growth,[5],1.01
same,normalized growth,"S. cerevisiae deletion strains, locus YER110C, active compounds read low",1.02
same,normalized growth,"S. cerevisiae deletion strains, locus YER155C, strain BEM2, active compounds read low",1
same,normalized growth,"S. cerevisiae deletion strains, locus YER167W, strain BCK2, active compounds read low",1.01
same,normalized growth,"S. cerevisiae deletion strains, locus YGL078C, strain dbp3, active compounds read low",1.01
same,normalized growth,"S. cerevisiae deletion strains, locus YGL086W, strain mad1, active compounds read low",1
same,normalized growth,"S. cerevisiae deletion strains, locus YGL248W, strain PDE1, active compounds read low",1
same,normalized growth,[6],1.03
same,normalized growth,"S. cerevisiae deletion strains, locus YGR135W, strain pre9, active compounds read low",1.01
same,normalized growth,[7],1.02
same,normalized growth,"S. cerevisiae deletion strains, locus YGR252W, strain gcn5, active compounds read low",0.958
same,normalized growth,[8],1.01 and 1.04
same,normalized growth,"S. cerevisiae deletion strains, locus YHR079C, strain IRE1 (second series), active compounds read low",1.02
same,normalized growth,"S. cerevisiae deletion strains, locus YHR079C, strain IRE1, active compounds read low",1.04
same,normalized growth,"S. cerevisiae deletion strains, locus YHR094C, strain hxt1, active compounds read low",1.01
same,normalized growth,"S. cerevisiae deletion strains, locus YHR129C, strain ARP1, active compounds read low",0.996
same,normalized growth,"S. cerevisiae deletion strains, locus YHR200W, strain rpn10, active compounds read low",1.01
same,normalized growth,"S. cerevisiae deletion strains, locus YIL066C, strain RNR3, active compounds read low",1.02
same,normalized growth,"S. cerevisiae deletion strains, locus YIL073C, strain SPO22, active compounds read low",1.06
same,normalized growth,"S. cerevisiae deletion strains, locus YIL125W, strain kgd1, active compounds read low",1
same,normalized growth,"S. cerevisiae deletion strains, locus YIR030C, strain dcg1, active compounds read low",1.01
same,normalized growth,"S. cerevisiae deletion strains, locus YJL095W, strain BCK1, active compounds read low",1.04 and 1.03
same,normalized growth,"S. cerevisiae deletion strains, locus YJL134W, strain LCB3, active compounds read low",1
same,normalized growth,"S. cerevisiae deletion strains, locus YJL168C, strain set2, active compounds read low",1.01
same,normalized growth,"S. cerevisiae deletion strains, locus YJL187C, strain SWE1 (second series), active compounds read low",1.02
same,normalized growth,[9],1.02
same,normalized growth,"S. cerevisiae deletion strains, locus YJR066W, strain TOR1, active compounds read low",0.978
same,normalized growth,[10],1.02
same,normalized growth,"S. cerevisiae deletion strains, locus YKL009W, strain mrt4, active compounds read low",1.07
same,normalized growth,"S. cerevisiae deletion strains, locus YKL068W, active compounds read low",1.01
same,normalized growth,"S. cerevisiae deletion strains, locus YKL085W, strain MDH1 (second series), active compounds read low",1.01
same,normalized growth,"S. cerevisiae deletion strains, locus YKL085W, strain MDH1, active compounds read low",1.01
same,normalized growth,[11],1.01
same,normalized growth,"S. cerevisiae deletion strains, locus YKR001C, strain vps1, active compounds read low",1.01
same,normalized growth,[12],1.02
same,normalized growth,"S. cerevisiae deletion strains, locus YLR058C, strain SHM2, active compounds read low",1.01
same,normalized growth,"S. cerevisiae deletion strains, locus YLR102C, strain apc9, active compounds read low",1.02
same,normalized growth,"S. cerevisiae deletion strains, locus YLR113W, strain HOG1, active compounds read low",1.03
same,normalized growth,[13],1.02
same,normalized growth,"S. cerevisiae deletion strains, locus YLR268W, strain sec22, active compounds read low",1.04
same,normalized growth,"S. cerevisiae deletion strains, locus YLR330W, strain CHS5, active compounds read low",1.01
same,normalized growth,"S. cerevisiae deletion strains, locus YLR342W, strain FKS1 (second series), active compounds read low",1.02
same,normalized growth,"S. cerevisiae deletion strains, locus YLR371W, strain rom2, active compounds read low",1.02
same,normalized growth,"S. cerevisiae deletion strains, locus YLR418C, strain cdc73, active compounds read low",1.03
same,normalized growth,"S. cerevisiae deletion strains, locus YML016C, strain PPZ1, active compounds read low",1
same,normalized growth,"S. cerevisiae deletion strains, locus YML032C, strain rad52, active compounds read low",1.03
same,normalized growth,"S. cerevisiae deletion strains, locus YML124C, strain tub3, active compounds read low",1.01
same,normalized growth,"S. cerevisiae deletion strains, locus YMR078C, strain ctf18, active compounds read low",1.02
same,normalized growth,"S. cerevisiae deletion strains, locus YMR223W, strain ubp8, active compounds read low",1.01
same,normalized growth,[14],1.03
same,normalized growth,[19],0.966
same,normalized growth,"S. cerevisiae deletion strains, locus YNL067W, strain RPL9B, active compounds read low",1.02
same,normalized growth,[20],1.01
same,normalized growth,[15],1.01
same,normalized growth,"S. cerevisiae deletion strains, locus YNL183C, strain NPR1, active compounds read low",0.978
same,normalized growth,"S. cerevisiae deletion strains, locus YNL233W, strain BNI4, active compounds read low",1.01
same,normalized growth,"S. cerevisiae deletion strains, locus YNL250W, strain rad50, active compounds read low",1.03
same,normalized growth,"S. cerevisiae deletion strains, locus YNL271C, strain bni1, active compounds read low",1.02
same,normalized growth,"S. cerevisiae deletion strains, locus YNL298W, strain CLA4, active compounds read low",1.01
same,normalized growth,"S. cerevisiae deletion strains, locus YNL307C, strain MCK1, active compounds read low",1.02
same,normalized growth,[16],1.01
same,normalized growth,"S. cerevisiae deletion strains, locus YNR052C, strain pop2, active compounds read low",1.01
same,normalized growth,"S. cerevisiae deletion strains, locus YOL006C, strain TOP1, active compounds read low",1.08
same,normalized growth,"S. cerevisiae deletion strains, locus YOL012C, strain htz1",0.922
same,normalized growth,"S. cerevisiae deletion strains, locus YOL147C, strain pex11, active compounds read low",1.01
same,normalized growth,"S. cerevisiae deletion strains, locus YOR061W, strain CKA2, active compounds read low",1.01
same,normalized growth,"S. cerevisiae deletion strains, locus YOR069W, strain VPS5, active compounds read low",1.01
same,normalized growth,"S. cerevisiae deletion strains, locus YOR136W, strain idh2, active compounds read low",1.01
same,normalized growth,"S. cerevisiae deletion strains, locus YOR144C, strain elg1, active compounds read low",1.01
same,normalized growth,"S. cerevisiae deletion strains, locus YOR184W, strain ser1, active compounds read low",1.02
same,normalized growth,"S. cerevisiae deletion strains, locus YOR231W, strain MKK1, active compounds read low",1.02
same,normalized growth,"S. cerevisiae deletion strains, locus YOR316C, strain cot1, active compounds read low",1.01
same,normalized growth,[17],1.04
same,normalized growth,[18],1.01
same,normalized growth,"S. cerevisiae deletion strains, locus YPL256C, strain CLN2, active compounds read low",1.04
same,normalized growth,"S. cerevisiae deletion strains, locus YPR119W, strain clb2, active compounds read low",1.01
same,normalized growth,"S. cerevisiae deletion strains, locus YPR141C, strain kar3, active compounds read low",1.02
same,normalized growth,"S. cerevisiae deletion strains, locus YPR163C, strain tif3, active compounds read low",1.02
same,normalized growth,"S. cerevisiae deletion strains, locus YPR167C, strain met16, active compounds read low",1.01
same,normalized growth,"S. cerevisiae deletion strains, strain wtn01, active compounds read low",1.01
same,normalized growth,"S. cerevisiae strains, strain wild type, active compounds read low",1.01
C[N+](C)(C)CCOC(=O)CCC(=O)OCC[N+](C)(C)C,normalized growth,[21],0.988
same,normalized growth,[22],1.01
same,normalized growth,[4],1.02
same,normalized growth,[23],1.01
same,normalized growth,[24],1.01
same,normalized growth,[7],1.04
same,normalized growth,[10],0.992
same,normalized growth,[14],1
same,normalized growth,[19],1.03
same,normalized growth,[15],1.03
same,normalized growth,[25],1.01
same,normalized growth,[26],1.02
same,normalized growth,[27],1.01
same,normalized growth,[16],0.992
same,normalized growth,[28],1.02
same,normalized growth,[18],0.987
CNC(=O)OCC[N+](C)(C)C,normalized growth,[1],0.99
same,normalized growth,[21],1
same,normalized growth,[22],0.992
same,normalized growth,[23],0.957
same,normalized growth,[24],0.968
same,normalized growth,[10],1.01
same,normalized growth,[20],1
same,normalized growth,[15],0.983
same,normalized growth,[25],0.973
same,normalized growth,[26],0.962
same,normalized growth,[27],0.989
same,normalized growth,[28],0.985
C[N+](C)(C)CCOC(=O)CBr,normalized growth,[4],1.06 [resistant] (active)
same,normalized growth,[23],1.05
same,normalized growth,[24],1
same,normalized growth,[6],1.02
same,normalized growth,[14],1.01
same,normalized growth,[15],1.07
same,normalized growth,[25],1.02
same,normalized growth,[26],0.985
same,normalized growth,[27],1.01
same,normalized growth,[28],1.05
same,normalized growth,[18],1.01
